Screens: PubChem, National Center for Advancing Translational Sciences (NCATS)
ELG1 genotoxic = inducers of genotoxicity in HEK293T ELG1-luciferase cells; hit rate 1.3% among 330,000; AID 504466; HEK293T ELG1-luciferase reporter, luminescence, 16 h; Potency, µM (top dose mostly 46 µM), inactives show at the highest dose activity change, positive = activation, usual class: activators; note: % of control where 0% means no effect; nearly all actives have a fitted effect of over 60% in size
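Genotoxicity was scored as increased ELG1-luciferase reporter signal, measured by ONE-Glo luminescence (30 min, room temperature). Compound or vehicle exposure of the HEK293T reporter cells lasted 16 hr at 37°C.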
FLuc modulator = firefly luciferase modulation, counter-screen for miR-21 project. purified FLuc, Km substrates, luminescence inhibition. Potency, µM (top dose mostly 57.5 µM), for inactives: at the highest dose activity change, negative = inhibition, hits mostly inhibitors. hit rate 6.9% among 360,000;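 note: plate controls were vehicle for no effect and reference inhibitor for full effect; nearly all actives have a fitted effect of over 55% in size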
Target sequence (P08659 whole entry, looked up): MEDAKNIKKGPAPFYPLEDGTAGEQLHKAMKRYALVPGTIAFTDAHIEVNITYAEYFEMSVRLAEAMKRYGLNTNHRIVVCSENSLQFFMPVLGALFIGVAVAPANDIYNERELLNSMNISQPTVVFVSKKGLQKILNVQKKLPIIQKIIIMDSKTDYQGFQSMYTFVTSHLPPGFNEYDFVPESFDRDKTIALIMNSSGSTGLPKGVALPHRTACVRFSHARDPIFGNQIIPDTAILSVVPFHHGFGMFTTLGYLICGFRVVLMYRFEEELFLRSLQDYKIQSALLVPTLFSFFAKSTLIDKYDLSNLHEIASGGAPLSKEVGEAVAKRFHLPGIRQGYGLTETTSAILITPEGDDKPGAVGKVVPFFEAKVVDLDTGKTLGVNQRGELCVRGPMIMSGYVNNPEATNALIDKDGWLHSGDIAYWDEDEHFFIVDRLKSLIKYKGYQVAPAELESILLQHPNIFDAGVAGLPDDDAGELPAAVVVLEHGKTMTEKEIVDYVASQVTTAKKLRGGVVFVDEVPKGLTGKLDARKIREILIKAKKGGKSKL
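Biochemical qHTS of compounds, final roughly 60 µM downward over six points, against 10 nM purified firefly luciferase using Km concentrations of substrates (10 uM D-luciferin, 10 uM ATP) in Tris acetate pH 7.5 buffer; luminescence output.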
p53 reactivator = re-activators of mutant p53. H1299 p53-A138V BP100-luciferase reporter, luminescence, 24 h. Potency, µM (top dose mostly 92.2 µM), for the others: at the top dose activity change, positive = activation, hits mostly activators. hit rate 0.063% among 320,000. AID 504706; note: % of control where 0% means no effect; nearly all actives have a fitted effect of over 45% in size
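p53-null H1299 cells stably carrying temperature-sensitive p53-A138V and a BP100-luciferase reporter were pinned with compounds (4-point, 1:5 series) and held 24 hrs at 37 deg C. Luminescence was read 10 min after detection reagent.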
NPC1 promoter act = NPC1 promoter activation; hit rate 2.4% among 320,000; AID 485313; Huh7 NPC1 promoter luciferase reporter, 24 h; Potency, µM (highest dose often 9.22 µM), inactives show at the top dose activation, most hits filed as activators; note: % of control where 0% means no effect; nearly all actives have a fitted effect of over 60% in size
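Luciferase expression driven by the NPC1 promoter was measured in stably transfected Huh7 cells after a 24 h compound incubation, using a luciferase reagent and a luminescence read.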
SMN2 splice enh = increases expression of the SMN2 splice variant | HEK293 SMN2-luciferase splicing reporter, luminescence, 30-36 h | Potency, µM (doses to about 46.1 µM), inactives show top-dose activity change, positive = activation, most hits filed as activators | hit rate 2.8% among 210,000; note: % of control where 0% means no effect; nearly all actives have a fitted effect of over 55% in size
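qHTS luciferase splicing reporter: luminescence rises when SMN2 exon 7 is included in transfected HEK293 cells. Compound exposure lasted 30-36 h at 37C, with 4.5 mM final sodium butyrate as control, followed by a ONE-Glo read.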
Rab9 prom act = Rab9 promoter activation; hit rate 2.8% among 320,000; Huh7 Rab9 promoter-luciferase reporter, luminescence, 24 h; AID 485297; Potency, µM (titrated, usually from 9.22 µM), without a hit: top-dose activation, negative = inhibition, most hits filed as activators; note: % of control where 0% means no effect; nearly all actives have a fitted effect of over 60% in size
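Luciferase signal after 10 min detection reagent at ambient indicates Rab9 promoter upregulation; stably transfected Huh7 cells were treated 24 h with compound in DMSO at 37 °C, 5% CO2.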
An asterisk follows results filed as active; [ ] = another dose, or the depositor's remark. Sampled rows, rich in hits. Any-hit rate of the full collection: about 7.4%. Calls come from the whole dose curve; as a rule, active = well fitted curve in the direction sought with a large enough effect; inconclusive = small, poorly fitted or top-dose-only effect, or another doubt; inactive = no such curve, though single readings can be large; an effect the other way counts as inactive or inconclusive. Potency is the fitted concentration of half-maximal effect.

For CCOC(=O)c1nn(-c2ccc(Cl)cc2)cc1O the results were ELG1 genotoxic inconclusive, FLuc modulator 11µM*, p53 reactivator inconclusive, NPC1 promoter act inconclusive and Rab9 prom act inconclusive.
Nc1c(S(=O)(=O)O)cc(Nc2ccc(Nc3nc(Cl)nc(Nc4ccc(S(=O)(=O)O)cc4)n3)c(S(=O)(=O)O)c2)c2c1C(=O)c1ccccc1C2=O was read as NPC1 promoter act -7%[46.1 µM], SMN2 splice enh -21% and Rab9 prom act -4%[46.1 µM].
For Cc1noc(C)c1C(=O)N1CCC[C@@]2(CCN(C(=O)NC(C)C)C2)C1 the results were SMN2 splice enh -2%.
Screening Cc1ccccc1NC(=O)c1cccc(NC(=O)CCC(=O)O)c1 returned ELG1 genotoxic -1%, FLuc modulator 1%, p53 reactivator 1%, NPC1 promoter act -5% and Rab9 prom act -4%.
`C/C(=N\Nc1nc2ccccc2[nH]1)c1ccc(Cl)s1` gave ELG1 genotoxic 2%, FLuc modulator 11µM*, p53 reactivator inconclusive, NPC1 promoter act inconclusive, SMN2 splice enh -3% and Rab9 prom act 17%.
Cc1ccc2nc(-c3ccc(NC(=O)COC(=O)c4cncc(Br)c4)cc3)sc2c1 was read as ELG1 genotoxic 1.3µM*, FLuc modulator 1.7µM*, p53 reactivator inconclusive, NPC1 promoter act inconclusive, SMN2 splice enh 0.56µM* and Rab9 prom act 0.32µM*.
`N/C(=N\OC(=O)C1CCCCC1)c1ccccn1` gave ELG1 genotoxic inconclusive, FLuc modulator 2.4µM*, p53 reactivator inconclusive, NPC1 promoter act 25%, SMN2 splice enh 12% and Rab9 prom act 19%.
Cc1cc(C)cc(NC(=O)Cn2c(=O)n(-c3cc(C)cc(C)c3)c(=O)c3oc4ccccc4c32)c1 was read as FLuc modulator -9%.
For CCCOc1cccc(NC(=O)c2c(-c3ccccc3Cl)noc2C)c1 the results were FLuc modulator -8% and SMN2 splice enh -27%.
Screening CCOC(=O)C1(Cc2cccc(Cl)c2)CCCN(C(=O)CCOC)C1 (centres undefined) returned ELG1 genotoxic 6%, FLuc modulator inconclusive, p53 reactivator 2%, NPC1 promoter act 4% and Rab9 prom act 15%.
Screening O=C(NCc1cccs1)C1CCCN1C(=O)Nc1ccccc1Cl (centres undefined) returned ELG1 genotoxic -3%, FLuc modulator -1%, p53 reactivator -2%, NPC1 promoter act -1% and Rab9 prom act 6%.
Screening Cc1ccc(N2C(=O)c3ccccc3C2C(=O)c2cc(C)ccc2O)cc1 (centres undefined) returned ELG1 genotoxic -1%, FLuc modulator inconclusive, p53 reactivator inconclusive, NPC1 promoter act 23%, SMN2 splice enh 13µM* and Rab9 prom act 21%.
For CCOC(=O)c1cnc(SCc2cccc(C)c2)nc1N the results were ELG1 genotoxic 16µM*, FLuc modulator inconclusive, p53 reactivator 20%, NPC1 promoter act 29%, SMN2 splice enh inconclusive and Rab9 prom act 30%.
For FC(F)(F)c1cc(-c2ccccc2)nc(N2CCCCCC2)n1 the results were ELG1 genotoxic -1%, FLuc modulator 3%[2.3 µM], p53 reactivator 8%, NPC1 promoter act -1%, SMN2 splice enh 7% and Rab9 prom act -1%.
For CCc1ccc(-n2nc(C)c3c(C)cc(=O)n(Cc4nc(-c5ccccc5)oc4C)c32)cc1 the results were FLuc modulator 1%.
COc1ccc(Nc2nc(N)nc(N)c2S(=O)(=O)c2ccccc2)cc1 was read as FLuc modulator 3% and SMN2 splice enh -19%.
O=C(CSc1nnc(NC(=O)c2c(F)cccc2F)s1)NC1CCCC1 was read as ELG1 genotoxic 8%, FLuc modulator 1%, p53 reactivator -2%, NPC1 promoter act 0% and Rab9 prom act 10%.
CC(=O)c1ccc(OCc2cc(C(=O)N3CCN4CCCC4C3)no2)cc1 (centres undefined) was read as ELG1 genotoxic -6%, FLuc modulator 3%, p53 reactivator -11%, NPC1 promoter act 0% and Rab9 prom act 4%.
`Fc1cccc(/C=N/Nc2ccccn2)c1` gave ELG1 genotoxic inconclusive, FLuc modulator 12µM*, p53 reactivator 4%, NPC1 promoter act 3.2µM*, SMN2 splice enh inconclusive and Rab9 prom act 3.2µM*.
For Cc1nc(S(=O)(=O)Nc2ccccc2C(=O)NCC2CC2)cn1C the results were ELG1 genotoxic 0%, FLuc modulator -2%, p53 reactivator -1%, NPC1 promoter act -1% and Rab9 prom act -1%.
Screening O=C(OCC(=O)C12CC3CC(CC(C3)C1)C2)c1cccnc1Cl returned ELG1 genotoxic 0%, FLuc modulator 17µM*, p53 reactivator 6%, NPC1 promoter act -5%, SMN2 splice enh -4% and Rab9 prom act -1%.
`COc1ccc(CNC(=O)CCCc2nnc3n(CCC(C)C)c(=O)c4sccc4n23)cc1` gave FLuc modulator 6%.
Screening O=C(/C=C/c1ccc(Cl)cc1)Nc1nccs1 returned ELG1 genotoxic inconclusive, FLuc modulator 1.3µM*, p53 reactivator 2%, NPC1 promoter act 0.63µM*, SMN2 splice enh 4µM* and Rab9 prom act 0.32µM*.
For CCOC(=O)CSc1ccc(-c2nc3cc(C)c(C)cc3[nH]2)cn1 the results were ELG1 genotoxic inconclusive, FLuc modulator 1.1µM*, p53 reactivator inconclusive, NPC1 promoter act inconclusive, SMN2 splice enh 9% and Rab9 prom act inconclusive.
CCCNS(=O)(=O)c1ccc(NC(=O)c2ccccn2)cc1 was read as ELG1 genotoxic 5%, FLuc modulator inconclusive, p53 reactivator 5%, NPC1 promoter act 5%, SMN2 splice enh 26% and Rab9 prom act 17%.
`O=C(NC1CCCC1)c1cc2ccccc2o1` gave ELG1 genotoxic inconclusive, FLuc modulator inconclusive, p53 reactivator 19%, NPC1 promoter act 28% and Rab9 prom act inconclusive.
`Cc1ccccc1/C=N/NC(=O)c1sccc1C` gave ELG1 genotoxic 18µM*, FLuc modulator 1.5µM*, p53 reactivator inconclusive, NPC1 promoter act inconclusive, SMN2 splice enh 10µM* and Rab9 prom act 2.2µM*.
`O=C(Oc1ccc2ccccc2c1Br)N1CCCCCC1` gave ELG1 genotoxic inconclusive, FLuc modulator 1.3µM*, p53 reactivator inconclusive, NPC1 promoter act 0.5µM*, SMN2 splice enh 11µM* and Rab9 prom act 0.63µM*.
COc1ccccc1CC(=O)O/N=C(\N)c1ccccn1 was read as ELG1 genotoxic 6%, FLuc modulator -17%, p53 reactivator 12%, NPC1 promoter act 1% and Rab9 prom act 21%.
